# Data reported in PubChem BioAssay (NCATS).
# Inconclusive results are not listed. Where a call stands in place of a potency, no number is given. The source made the active and inactive calls. Calls follow the shape of the dose curve; as a rule, active = well fitted curve in the direction sought with a large enough effect; inconclusive = small, poorly fitted or top-dose-only effect, or another doubt; inactive = no such curve, though single readings can be large; an effect the other way counts as inactive or inconclusive.
# Columns and labels:
# [1] = qHTS of pediatric cancer cell lines to identify multiple opportunities for drug repurposing: Primary screen for MG 63 (6-TG R) cells (AID 1347105); also: nearly all actives have a fitted effect of over 50% in size
# Method in brief: (§1)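 Cells seeded at 500-1,000 cells/well in growth media, rested 5 hours at 37 degrees C, 5% CO2, then dosed; MIPE compounds at 11-point (from 0.78 nM) and NPC at 8-point (from 0.59 nM) final concentrations. Viability by CellTiter-Glo luminescence after 48 hours.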
# [2] = qHTS of pediatric cancer cell lines to identify multiple opportunities for drug repurposing: Primary screen for control Hh wild type fibroblast cells (AID 1347106); also: nearly all actives have a fitted effect of over 55% in size
# Method in brief: (§2)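 Cells (500-1,000/well) in growth media were settled 5 h at 37 degrees C, then given compounds for 48 h. Viability was read as CellTiter-Glo luminescence. Primary runs used MIPE at 11 points (0.78 nM-46 µM) and NPC at 8 points (0.59 nM-46 µM); follow-ups used 11 points.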
# [3] = qHTS of pediatric cancer cell lines to identify multiple opportunities for drug repurposing: Primary screen for Rh30 cells (AID 1347107); also: nearly all actives have a fitted effect of over 75% in size
# Method in brief: as §2
# [4] = qHTS of pediatric cancer cell lines to identify multiple opportunities for drug repurposing: Primary screen for Rh41 cells (AID 1347108); also: nearly all actives have a fitted effect of over 70% in size
# Method in brief: as §1
# [5] = qHTS of pediatric cancer cell lines to identify multiple opportunities for drug repurposing: Confirmatory screen for A673 cells (AID 1347110);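 also: cells exposed to compound for 48 h before the viability read; nearly all actives have a fitted effect of over 65% in size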
# Method in brief: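 Forty-eight-hour viability assay. Follow-up compounds ran at 11-point dilutions; positive control bortezomib at 2.3 uM final, neutral control DMSO.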
# [6] = qHTS of pediatric cancer cell lines to identify multiple opportunities for drug repurposing: Confirmatory screen for BT-12 cells (AID 1347112); also: nearly all actives have a fitted effect of over 55% in size
# Method in brief: as §2
# [7] = qHTS of pediatric cancer cell lines to identify multiple opportunities for drug repurposing: Confirmatory screen for LAN-5 cells (AID 1347113); also: nearly all actives have a fitted effect of over 65% in size
# Method in brief: as §2
# [8] = qHTS of pediatric cancer cell lines to identify multiple opportunities for drug repurposing: Confirmatory screen for DAOY cells (AID 1347114); also: nearly all actives have a fitted effect of over 65% in size
# Method in brief: (§3)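 Viability measured as metabolically active cells via CellTiter-Glo luminescence following 48 hours of compound exposure, 11-point dilutions in confirmatory testing. 500-1,000 cells/well plated 5 hours before dosing; controls were DMSO and 2.3 µM bortezomib.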
# [9] = qHTS of pediatric cancer cell lines to identify multiple opportunities for drug repurposing: Confirmatory screen for NB-EBc1 cells (AID 1347115);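 also: cells exposed to compound for 48 h before the viability read; nearly all actives have a fitted effect of over 45% in size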
# Method in brief: as §2
# [10] = qHTS of pediatric cancer cell lines to identify multiple opportunities for drug repurposing: Confirmatory screen for SJ-GBM2 cells (AID 1347116); also: nearly all actives have a fitted effect of over 60% in size
# Method in brief: as §3
# Potency is read from the fitted curve at half-maximal effect.
Structure (SMILES),Potency [1],Potency [2],Potency [3],Potency [4],Potency [5],Potency [6],Potency [7],Potency [8],Potency [9],Potency [10]
CCN(CC)C(=O)c1ccc(C2=CC3(CCNCC3)Oc3cccc(O)c32)cc1,inactive,inactive,inactive,inactive,,,,,,
O=c1[nH]c2ccc(Cl)cc2c(N[C@@H]2CN3CCC2CC3)c1-c1nc2ccccc2[nH]1,235 nM (active),16600 nM (active),inactive,14800 nM (active),261 nM (active),13100 nM (active),1470 nM (active),9270 nM (active),522 nM (active),1040 nM (active)
CC(C)Oc1cccc(NC(=O)c2ccccc2C(F)(F)F)c1,inactive,inactive,inactive,inactive,,,,,,
O=C1CCC[C@@H]2[C@H]3CCCN4CCC[C@@H](CN12)[C@@H]34,inactive,inactive,inactive,inactive,,,,,,
CCCN1CCO[C@@H]2c3cc(O)ccc3OC[C@@H]21,inactive,inactive,inactive,inactive,inactive,,inactive,inactive,inactive,inactive
CC(C)N(CCNC(=O)CN1CCCC1=O)C(C)C,inactive,inactive,inactive,inactive,,,,,,
Nc1ccc([N+](=O)[O-])cc1,inactive,inactive,inactive,inactive,,,,,,
O=[N+]([O-])c1c(Cl)c(Cl)cc(Cl)c1Cl,inactive,inactive,inactive,inactive,,inactive,,inactive,,
Clc1ccccc1C(c1ccccc1)(c1ccccc1)n1cccn1,inactive,inactive,inactive,inactive,,,,,,
COC(C)(C)CCCC(C)C/C=C/C(C)=C/C(=O)OC(C)C (stereo unspecified),inactive,inactive,inactive,inactive,,,,,,
COc1cccc2c1[C@]13CCN(CC4CC4)[C@H](C2)[C@]1(OC)CCC(=O)C3,inactive,inactive,inactive,inactive,,,,,,
C[C@]12COC(=O)C[C@@H]1CC[C@@H]1[C@H]2CC[C@@]2(C)[C@H]1CC[C@]2(C)O,inactive,inactive,inactive,inactive,,,,,,
C[C@](O)(COc1ccc(C#N)cc1)C(=O)Nc1ccc(C#N)c(C(F)(F)F)c1,inactive,inactive,inactive,inactive,,,,,,
CC(C)NCC(O)c1ccc([N+](=O)[O-])cc1 (stereo unspecified),inactive,inactive,inactive,inactive,,,,,,
Oc1ccc2c3c1O[C@H]1c4[nH]c5c(c4C[C@@]4(O)[C@@H](C2)N(CC2CC2)CC[C@]314)C[C@@]1(O)[C@H]2Cc3ccc(O)c4c3[C@@]1(CCN2CC1CC1)[C@H]5O4,inactive,inactive,inactive,inactive,,,,,,
CCOCCOC(C)=O,inactive,inactive,inactive,inactive,,,,,,
CCO/N=C(\CC)C1=C(O)CC(c2c(C)cc(C)cc2C)CC1=O (stereo unspecified),inactive,inactive,inactive,inactive,,,,,,
Cc1ccc(Cl)c(O)c1,inactive,inactive,inactive,inactive,,,,,,
CCC(=O)OC1CCC2C3CCC4=CC(=O)CC[C@@]4(C)C3CC[C@]12C (stereo partly specified),inactive,inactive,inactive,inactive,inactive,inactive,inactive,inactive,inactive,inactive
CC[C@@H]1[C@@H](C)O[C@@](O)([C@@H](C)[C@H](O)[C@H](C)[C@H]2OC(=O)C=CC=C[C@@H](C)[C@@H]([C@@H](C)[C@@H](O)[C@H](C)[C@@]3(O)C[C@H](O[C@H]4C[C@H](O)[C@H](O)[C@H](C)O4)[C@H](CC)[C@@H](C)O3)OC(=O)C=CC=C[C@@H]2C)C[C@H]1O[C@H]1C[C@H](O)[C@H](O)[C@H](C)O1,590 nM (active),9350 nM (active),935 nM (active),743 nM (active),,inactive,inactive,,,inactive
Nc1ccc(Cl)cc1,inactive,inactive,inactive,inactive,,,,,,
O=C(O)CCCOc1ccc(Cl)cc1Cl,inactive,inactive,inactive,inactive,inactive,inactive,inactive,inactive,19400 nM (active),
CC(N[C@H]1C[C@H]1c1ccccc1)c1ccc2c(c1)OCCO2 (stereo partly specified),inactive,inactive,inactive,inactive,,,,,,
COc1cc2cc(c1Cl)N(C)C(=O)C[C@H](OC(=O)C(C)C)[C@]1(C)O[C@H]1[C@H](C)[C@@H]1C[C@@](O)(NC(=O)O1)[C@H](OC)C=CC=C(C)C2,inactive,inactive,inactive,inactive,1 nM (active),1.6 nM (active),1170 nM (active),3.7 nM (active),,
C[C@@H]1CC[C@@]2(OC1)O[C@H]1C[C@H]3[C@@H]4CC=C5C[C@@H](O[C@@H]6O[C@H](CO)[C@@H](O[C@@H]7O[C@@H](C)[C@H](O)[C@@H](O)[C@@H]7O)[C@H](O)[C@@H]6O[C@@H]6O[C@@H](C)[C@H](O)[C@@H](O)[C@@H]6O)CC[C@]5(C)[C@@H]4CC[C@]3(C)[C@@H]1[C@H]2C,2960 nM (active),inactive,11800 nM (active),14800 nM (active),6570 nM (active),9270 nM (active),4650 nM (active),,16500 nM (active),
CCOC(=O)c1cncn1[C@H](C)c1ccccc1,inactive,inactive,,inactive,,,,,,
COC(=O)[C@@H](N)CCCN=C(N)N[N+](=O)[O-],inactive,,inactive,inactive,,,,,,
